Reference: PubChem BioAssay (EPA / NIEHS)
Inconclusive results are not listed. Active and inactive are the calls of the source. Rule for the calls: active = hit-call score of the fitted dose curve at least 0.9, where 1 is the maximum; inconclusive = response in the unintended direction; inactive = score below 0.9.

Key:
[1] = molecular target: cAMP-dependent protein kinase catalytic subunit alpha (Homo sapiens) (UniProt P17612); assay: NVS_ENZ_hPKA: NovaScreen (NVS) Enzymatic Assay for human Protein Kinase A (PKA) (AID 2283192)
Outline: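 Cell-free kinase activity read by fluorescence after mobility-shift separation of substrate and product, 1 h post-dosing. Single-concentration duplicate screen (25 uM) preceded singleton concentration series (top 50 uM); loss of signal versus DMSO.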

[2] = molecular target: human Protein Phosphatase, Mg2+/Mn2+ Dependent 1A (PPM1A), PPM1A (gene 5494) (UniProt P35813); assay: NVS_ENZ_hPPM1A: NovaScreen (NVS) Enzymatic Assay for human Protein Phosphatase, Mg2+/Mn2+ Dependent 1A (PPM1A) (AID 2283198)
Method: (§1) NVS_ENZ_hPPM1A is a biochemical, single-readout assay that uses extracted gene-proteins in a cell-free assay. Measurements were taken 1 hour after chemical dosing in a 384-well plate.NVS_ENZ_hPPM1A is one of one assay component(s) measured or calculated from the NVS_ENZ_hPPM1A assay. It is designed to make measurements of enzyme activity, a form of enzyme reporter, as detected with fluorescence intensity signals by Fluorescence and electrophoretic mobility shift technology.Data from the assay component NVS_ENZ_hPPM1A was analyzed into 1 assay endpoint. This assay endpoint, NVS_ENZ_hPPM1A, was analyzed in the positive analysis fitting direction relative to DMSO as the negative control and baseline of activity. Using a type of enzyme reporter, loss-of-signal activity can be used to understand changes in the enzymatic activity as they relate to the gene PPM1A. Furthermore, this assay endpoint can be referred to as a primary readout, because this assay has produced multiple assay endpoints where this one serves a enzymatic activity function. To generalize the intended target to other relatable targets, this assay endpoint is annotated to the phosphatase intended target family, where the subfamily is serine/threonine phosphatase. […]

[3] = molecular target: human Phosphodiesterase 5 (PDE5), PDE5A (gene 8654) (UniProt O76074); assay: NVS_ENZ_hPDE5: NovaScreen (NVS) Enzymatic Assay for human Phosphodiesterase 5 (PDE5) (AID 2283194)
Outline: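 Screening began in duplicate at 25 uM, with actives taken into concentration-response. Enzyme activity of recombinant PDE5 toward its substrate was measured at 1 h by fluorescence mobility-shift detection, relative to DMSO controls.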

PPP2CA (gene 5515) = PPP2CA (gene 5515) (UniProt P67775); assay: NVS_ENZ_hPPP2CA: NovaScreen (NVS) Enzymatic Assay for human Protein Phosphatase 2 Aatalytic subunit Alpha (PPP2CA) (AID 2283199)
Outline: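 Cell-free phosphatase activity: fluorescent substrate turnover by recombinant human enzyme, resolved by mobility shift at 1.33 h. Compounds passing the 25 uM duplicate primary screen were rerun in singleton series with a 50 uM top concentration.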

[4] = molecular target: human Protein Tyrosine Phosphatase Non-receptor Type 1 (PTPN1), PTPN1 (gene 5770) (UniProt P18031); assay: NVS_ENZ_hPTPN1: NovaScreen (NVS) Enzymatic Assay for human Protein Tyrosine Phosphatase Non-receptor Type 1 (PTPN1) (AID 2283201)
Method: as §1, with “NVS_ENZ_hPTPN1” for “NVS_ENZ_hPPM1A”, “1.33 hours” for “1 hour”, “plate.NVS_ENZ_hPTPN1” for “plate.NVS_ENZ_hPPM1A”, “NVS_ENZ_hPTPN1,” for “NVS_ENZ_hPPM1A,”, “PTPN1.” for “PPM1A.”, “non-receptor tyrosine” for “serine/threonine”

Chain of human Protein Phosphatase, Mg2+/Mn2+ Dependent 1A (PPM1A), PPM1A (gene 5494) (P35813 whole entry, looked up): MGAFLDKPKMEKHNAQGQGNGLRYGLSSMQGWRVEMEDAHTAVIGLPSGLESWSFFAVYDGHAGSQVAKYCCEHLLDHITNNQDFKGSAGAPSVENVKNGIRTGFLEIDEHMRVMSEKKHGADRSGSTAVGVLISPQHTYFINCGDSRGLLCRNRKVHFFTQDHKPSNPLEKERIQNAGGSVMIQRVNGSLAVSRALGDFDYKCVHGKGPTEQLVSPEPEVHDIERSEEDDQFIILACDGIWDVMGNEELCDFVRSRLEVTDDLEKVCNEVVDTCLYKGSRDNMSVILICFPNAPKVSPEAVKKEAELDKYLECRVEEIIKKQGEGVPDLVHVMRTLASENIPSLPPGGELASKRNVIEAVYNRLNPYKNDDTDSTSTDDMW
Chain of PPP2CA (gene 5515) (P67775 whole entry, looked up): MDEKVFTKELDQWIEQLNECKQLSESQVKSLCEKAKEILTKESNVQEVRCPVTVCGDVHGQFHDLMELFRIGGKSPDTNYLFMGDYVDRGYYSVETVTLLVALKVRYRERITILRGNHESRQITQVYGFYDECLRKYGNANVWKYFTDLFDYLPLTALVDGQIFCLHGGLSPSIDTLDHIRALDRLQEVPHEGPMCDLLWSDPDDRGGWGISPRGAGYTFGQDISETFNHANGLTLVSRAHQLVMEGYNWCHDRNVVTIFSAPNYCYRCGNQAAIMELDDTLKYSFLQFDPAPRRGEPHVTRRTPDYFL
Chain of human Protein Tyrosine Phosphatase Non-receptor Type 1 (PTPN1), PTPN1 (gene 5770) (P18031 whole entry, looked up): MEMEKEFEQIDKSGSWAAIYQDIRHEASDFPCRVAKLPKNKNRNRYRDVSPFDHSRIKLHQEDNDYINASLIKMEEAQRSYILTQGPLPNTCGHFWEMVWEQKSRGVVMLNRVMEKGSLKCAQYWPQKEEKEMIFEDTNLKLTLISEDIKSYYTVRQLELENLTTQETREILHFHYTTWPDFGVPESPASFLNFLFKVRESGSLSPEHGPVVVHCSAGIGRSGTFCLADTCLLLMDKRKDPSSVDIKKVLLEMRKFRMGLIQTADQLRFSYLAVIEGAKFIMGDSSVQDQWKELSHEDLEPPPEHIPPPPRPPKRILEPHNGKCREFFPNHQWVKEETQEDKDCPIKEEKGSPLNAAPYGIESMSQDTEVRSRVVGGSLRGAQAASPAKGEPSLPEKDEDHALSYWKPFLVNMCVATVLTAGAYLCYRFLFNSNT

SMILES: CCOc1ccc(C(C)(C)COCc2cccc(Oc3ccccc3)c2)cc1
- outcome [1]: inactive
- outcome [2]: inactive

SMILES: Nc1cc2c3c(c1)C(c1ccccc1)=N[C@@H](NC(=O)c1cccnc1)C(=O)N3CC2
- AC50 [3]: 17.9 µM (active)

SMILES: [N-]=[N+]=[N-]
- outcome [3]: inactive

SMILES: O=C(O)C(Cl)Cl
- outcome [2]: inactive

SMILES: ClC(Cl)(Cl)c1ccccc1
- outcome (PPP2CA (gene 5515)): inactive

SMILES: CC(C)(C)OOC(C)(C)C
- outcome (PPP2CA (gene 5515)): inactive

SMILES: ClC1=C(Cl)C2(Cl)C3C(Cl)C(Cl)CC3C1(Cl)C2(Cl)Cl (stereo not drawn)
- outcome [4]: inactive
